Source: PubChem (National Center for Advancing Translational Sciences (NCATS))
DT40 TDP1 no CPT: qHTS for Inhibitors of human tyrosyl-DNA phosphodiesterase 1 (TDP1): qHTS in cells in absence of CPT. AID 686978, 2013. Potency, µM (titrated, usually from 46.2 µM), without a hit: top-dose activity change, negative = growth inhibition, usual class: inhibitors. hit rate 15% among 420,000. DT40 Tdp1-/- hTDP1 cells, no CPT, ATP luminescence, 48 h; also: nearly all actives have a fitted effect of over 55% in size
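Growth of hTDP1-complemented DT40 Tdp1-knockout cells is measured by ATP luminescence after at least 48 hr compound exposure at 37 °C, with DMSO substituting for the 20 nM CPT used in the parallel screen.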
HT1080-NT tox: qHTS for induction of synthetic lethality in tumor cells producing 2HG: qHTS for the HT-1080-NT fibrosarcoma cell line | hit rate 1.6% among 360,000 | Potency, µM (highest dose often 46.1 µM), for the others: at the top dose activity, negative = less viability, most hits filed as cytotoxic | HT-1080-NT fibrosarcoma viability, CellTiter-Glo ATP luminescence, 48 h | AID 686970, 2013;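 also: NT is the 2HG producing partner of a matched IDH1 knockdown line; 0% = DMSO-treated cells and -100% = media-only wells without cells; nearly all actives have a fitted effect of over 55% in size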
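A 48-hour cytotoxicity screen used HT-1080-NT cells plated 2 hours before compound delivery. ATP-based CellTiter-Glo luminescence measured viability, normalized to DMSO and no-cell controls.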
HT1080 IDH1KD tx: qHTS for induction of synthetic lethality in tumor cells producing 2HG: qHTS for the HT-1080-IDH1KD cell line; hit rate 2% among 360,000; HT-1080 IDH1 knockdown viability, ATP luminescence, 48 h; Potency, µM (titrated, usually from 46.1 µM), for the others: top-dose activity, negative = toxicity, most hits filed as cytotoxic;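 also: 0% = DMSO wells and -100% = cell-free medium wells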
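IDH1KD HT-1080 cells, 750/well, RPMI + 5% FBS; compound pinned after 2 h settling; 48 h, 37 °C; CellTiter-Glo luminescence; % activity normalised to DMSO and no-cell wells; curves fitted, classed by r2 and efficacy.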
TDP1 cell CPT: qHTS for Inhibitors of human tyrosyl-DNA phosphodiesterase 1 (TDP1): qHTS in cells in presence of CPT; chicken DT40 Tdp1-/-;hTDP1 cells + 20 nM CPT, ATP luminescence, 48 h; Potency, µM (top dose mostly 46.2 µM), for inactives: at the top dose activity change, negative = growth inhibition, usual class: inhibitors; hit rate 12% among 420,000; also: nearly all actives have a fitted effect of over 55% in size
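Chicken DT40 Tdp1-/- cells stably complemented with human TDP1 were seeded at 400 cells/well in medium containing 20 nM camptothecin, exposed to pin-transferred compounds, and grown at 37 °C for at least 48 hr. Viability was read as ATP luminescence.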
KB-V1 MDR tox: qHTS assay for MDR1-selective chemotherapeutics: Primary screen using the drug-selected MDR subline cells KB-V1; Potency, µM (doses to about 46.1 µM), usual class: cytotoxic; hit rate 3.4% among 400,000; KB-V1 MDR cells viability, CellTiter-Glo, 72 h; also: nearly all actives have a fitted effect of over 60% in size
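Cytotoxicity via CellTiter-Glo luminescence after 72 h compound exposure at 37 degrees C. Cells: drug-selected KB-V1 line, DMEM phenol-red free plus 10% FBS. Compounds tested at multiple concentrations; normalized data fitted to concentration-effect curves.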
KB-3-1 cytotox: qHTS assay for MDR1-selective chemotherapeutics: Primary screen using the parental adenocarcinoma cell KB-3-1. KB-3-1 viability, CellTiter-Glo ATP luminescence, 72 h. Potency, µM (doses to about 46.1 µM), actives largely listed as cytotoxic. hit rate 1.4% among 400,000; also: nearly all actives have a fitted effect of over 60% in size
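Cytotoxicity in the drug-sensitive parental line KB-3-1 was scored as loss of CellTiter-Glo luminescence following 72 h incubation with compound. Values come from curve fitting of normalized concentration-response data.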
An asterisk follows results filed as active; i = inactive; ? = inconclusive; . = not tested or not shown; [ ] = dose if it differs, or a comment. An excerpt weighted towards active compounds, which were near 19% of everything screened. Calls follow the shape of the dose curve; as a rule, active = well fitted curve in the direction sought with a large enough effect; inconclusive = small, poorly fitted or top-dose-only effect, or another doubt; inactive = no such curve, though single readings can be large; an effect the other way counts as inactive or inconclusive. Unless noted, % is scaled to controls: 0 for no effect and ±100 for the full control effect; potency is read from the fitted curve at half-maximal effect.

SMILES | DT40 TDP1 no CPT | HT1080-NT tox | HT1080 IDH1KD tx | TDP1 cell CPT | KB-V1 MDR tox | KB-3-1 cytotox
Cc1ccc(Nc2ncc(C(=O)Nc3ccc(F)cc3F)c3ccccc23)cc1Cl | ? | . | . | 16µM* | i | i
CC(=O)Nc1nonc1-c1nnc(SCC(=O)Nc2ccc(C)c(Cl)c2)n1C | -19% | . | . | -16% | i | i
CN(C)c1ccc(C=NNc2ccccn2)c(Cl)c1 | ? | 12% | 9% | ? | i | i
CCCC(=O)NC(c1ccc(OC)cc1)c1c(O)ccc2ccccc12 (stereo unspecified) | 23µM* | ? | ? | ? | ? | ?
Cc1cccc2cc(CN(CC3CCCO3)C(=O)c3ccccc3F)c(N(C)C)nc12 (stereo unspecified) | -15% | . | . | -1%[9.04 µM] | . | .
CC(C)(C)c1ccccc1OCC(O)CN1CCN(c2ccccn2)CC1 (stereo unspecified) | ? | 0% | -1% | 16µM* | i | i
C=CCCC(=O)N1C[C@H]2CON(C)[C@H]2C[C@H]1c1cccc(Br)c1 | -12% | 12% | 9% | 1% | ? | i
Cc1ccc(-n2ncc3c(NCc4cccnc4)ncnc32)cc1C | ? | -27% | -16% | 21µM* | ? | ?
COc1ccc(CNC(C)C23CC4CC(CC(C4)C2)C3)c(OC)c1OC (stereo unspecified) | 15µM* | -22% | -13% | ? | i | i
O=C(Nc1ccc(Cl)cc1Cl)[C@@H]1CC=C[C@@H]2CCN(C3CC3)C(=O)[C@@H]21 | ? | . | . | ? | ? | i
CCOc1ccccc1NC(=O)CCn1ccnc1 | -4% | -1% | -7% | ? | i | i
COc1ccc(C2c3[nH]c4ccccc4c3C[C@H]3C(=O)N(C4CCN(Cc5ccccc5)CC4)CC(=O)N23)c(OC)c1 (stereo partly specified) | 15µM* | -16% | -1% | ? | i | i
O=C(NNS(=O)(=O)c1ccccc1)c1cccc([N+](=O)[O-])c1 | 4% | 21% | 14% | 7% | i | i
Cc1cccc(NC(=O)C2CCCN(S(=O)(=O)c3c(C)nn(C)c3C)C2)c1 (stereo unspecified) | ? | 0% | 1% | ? | i | i
Cc1c(NC(=O)c2nc3ccccc3nc2N2CCCCC2)cccc1[N+](=O)[O-] | ? | . | . | ? | i | i
COc1cccc(C(=O)NCCS(=O)(=O)N(C)Cc2ccccc2)c1 | ? | 6% | 14% | -13% | 18µM* | i
Nc1nc(=S)ss1 | 7.3µM* | 6% | 17% | 16µM* | i | i
CCCCN(CC)CCNC(=O)CCn1cnc2onc(-c3ccc(F)cc3)c2c1=O | 23µM* | . | . | 26µM* | i | i
CCc1c(N)nc(N)nc1Nc1ccccc1C | 16µM* | 1% | -17% | ? | i | i
CC1=C(C(=O)N(C(C)C)C(C)C)CC(CC(=O)NCc2ccco2)C(=O)N1Cc1ccc(C(C)(C)C)cc1 (stereo unspecified) | 16µM* | -25% | ? | 21µM* | i | i
O=C(N1CCN(CCO)CC1)N1c2ccccc2C=Cc2ccccc21 | ? | 0% | -5% | 7% | i | i
